# Calls of active or inactive are those of the source. Rule for the calls: active = hit-call score of the fitted dose curve at least 0.9, where 1 is the maximum; inactive = score below 0.9.
# Target: CYP2B6, CYP2B6 (gene 1555) (UniProt P20813)
# Experiment: ERF_FR_ADME_hCYP2B6: Eurofins (ERF) CYP450-related Enzyme Activity (ADME) LeadHunter Assay for CYP2B6
# Procedure: ERF_FR_ADME_hCYP2B6 is a biochemical, single-readout assay that uses extracted gene-proteins in a cell-free assay. Measurements were taken 0.5 hour after chemical dosing in a 96-well plate. See CYP2B6 inhibition (recombinant, EFC substrate).ERF_FR_ADME_hCYP2B6 is an assay component calculated from the ERF_FR_ADME_hCYP2B6 assay. It is designed to measure enzyme activity using a type of enzyme reporter as detected by fluorescence intensity of HFC with fluorimetry technology.Data from the assay component ERF_FR_ADME_hCYP2B6 was analyzed at the assay endpoint, ERF_FR_ADME_hCYP2B6, in the positive analysis fitting direction relative to acetonitrile as the negative control and baseline of activity. Using a type of enzyme reporter, loss-of-signal activity can be used to understand changes in enzymatic activity as they relate to gene CYP2B6. To generalize the intended target to other relatable targets, this assay endpoint is annotated to the cyp intended target family, where the subfamily is steroidogenesis-related.
# […] are incubated for 15 minutes at 37 C with Bupropion as substrate and Clopidogrel as control inhibitor. Test Sample Requirements: Minimum for 1) Screen: 25 ul of 10 mM stock -OR- 1 mg (pre-weighed) for 10 uM final testing. 2) Dose Response: 60 ul of 10 mM stock -OR- 1 mg (pre-weighed). uM.
# Chain of CYP2B6, CYP2B6 (gene 1555) (P20813 whole entry, looked up): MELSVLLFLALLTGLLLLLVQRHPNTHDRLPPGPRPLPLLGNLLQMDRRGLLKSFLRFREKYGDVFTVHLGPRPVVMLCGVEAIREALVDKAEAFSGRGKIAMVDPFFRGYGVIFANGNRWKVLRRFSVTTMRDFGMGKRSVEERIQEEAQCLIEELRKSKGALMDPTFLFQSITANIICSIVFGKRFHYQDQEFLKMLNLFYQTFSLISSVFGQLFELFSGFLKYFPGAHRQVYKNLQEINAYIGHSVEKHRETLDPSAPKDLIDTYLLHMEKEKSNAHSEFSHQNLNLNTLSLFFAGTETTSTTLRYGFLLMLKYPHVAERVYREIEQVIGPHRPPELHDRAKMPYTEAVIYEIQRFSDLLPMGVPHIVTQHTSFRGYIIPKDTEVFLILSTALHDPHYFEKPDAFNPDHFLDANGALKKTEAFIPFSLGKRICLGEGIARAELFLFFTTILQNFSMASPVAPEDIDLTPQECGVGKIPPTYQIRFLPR
row,Compound,AC50
1,O=C(/C=C/c1ccc(O)cc1)CC(=O)/C=C/c1ccc(O)cc1,1.27 µM (active)
